Test results reported in PubChem BioAssay (NCI).
About 83,000 compounds went through this panel and 20% of them were active in at least one assay; those are over-represented in the sample as a whole.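 A percent growth of 40 corresponds to 60% growth inhibition; 0 means no net growth; -100 means all cells died. Active threshold: below 10.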 Active and inactive are the calls of the source.

Columns and labels:
Experiment in all cases: NCI-60 one-dose screen, 48 h (100 = growth as untreated, 0 = no growth, -100 = all killed)
Settings in all cases: 10 µM unless noted
SK-MEL-2 melanoma = system: SK-MEL-2 melanoma
EKVX NSCLC = system: EKVX NSCLC
SN12C renal = system: SN12C renal
UO-31 renal = system: UO-31 renal
TK-10 renal = system: TK-10 renal
ACHN renal = system: ACHN renal
CAKI-1 renal = system: CAKI-1 renal
A498 renal = system: A498 renal
CCRF-CEM leukemia = system: CCRF-CEM leukemia
RPMI-8226 leukemia = system: RPMI-8226 leukemia
OVCAR-8 ovarian = system: OVCAR-8 ovarian
OVCAR-5 ovarian = system: OVCAR-5 ovarian
OVCAR-4 ovarian = system: OVCAR-4 ovarian
SK-OV-3 ovarian = system: SK-OV-3 ovarian
IGROV1 ovarian = system: IGROV1 ovarian
OVCAR-3 ovarian = system: OVCAR-3 ovarian
HS 578T breast = system: HS 578T breast
NCI/ADR-RES ovarian = system: NCI/ADR-RES ovarian
SR leukemia = system: SR leukemia

Measured: growth

Cc1ccc(-c2nnc3ccc(N/N=C/c4ccccc4)nn23)cc1
inactive: SK-MEL-2 melanoma 102% | EKVX NSCLC 76.9% | SN12C renal 101% | UO-31 renal 84.5% | TK-10 renal 104% | ACHN renal 95.4% | CAKI-1 renal 83.3% | A498 renal 105% | CCRF-CEM leukemia 88.8% | RPMI-8226 leukemia 80.6% | OVCAR-8 ovarian 87.1% | OVCAR-5 ovarian 107% | OVCAR-4 ovarian 69.1% | SK-OV-3 ovarian 100% | IGROV1 ovarian 98.9% | OVCAR-3 ovarian 30.3% | HS 578T breast 46.6% | NCI/ADR-RES ovarian 84.1%

COc1ccc(C(=O)/C=C/c2cccc(Cl)c2Cl)cc1S(N)(=O)=O
active: EKVX NSCLC 0.538% | SN12C renal -2.06% | UO-31 renal -81.3% | ACHN renal -82.4% | CAKI-1 renal -5.88% | CCRF-CEM leukemia 0.527% | RPMI-8226 leukemia -8.84% | OVCAR-8 ovarian -64% | OVCAR-5 ovarian -7.8% | OVCAR-3 ovarian -56.1%
inactive: SK-MEL-2 melanoma 74.4% | TK-10 renal 20.3% | A498 renal 94.9% | OVCAR-4 ovarian 35.9% | SK-OV-3 ovarian 43.3% | IGROV1 ovarian 10.1% | HS 578T breast 35.6% | NCI/ADR-RES ovarian 13.3%

COc1ccc2c(c1)c(-c1cc3nc(-c4cn(C)c5ncc(Br)cc45)cc(N)n3n1)cn2C
inactive: A498 renal 86.8% | OVCAR-4 ovarian 17.3%
active: SK-MEL-2 melanoma -68.6% | EKVX NSCLC -51.6% | SN12C renal -75.3% | UO-31 renal -58.1% | TK-10 renal -40.8% | ACHN renal -92.3% | CAKI-1 renal -39.9% | CCRF-CEM leukemia -29.2% | RPMI-8226 leukemia -0.77% | OVCAR-8 ovarian -48.8% | OVCAR-5 ovarian -47.6% | SK-OV-3 ovarian -55.6% | IGROV1 ovarian -25.8% | OVCAR-3 ovarian -18.6% | HS 578T breast -18.6% | NCI/ADR-RES ovarian -30.3%

COc1ccc(C(=O)/C=C/c2ccc3ccccc3c2)cc1S(N)(=O)=O
inactive: SK-MEL-2 melanoma 53.4% | A498 renal 97.2% | OVCAR-4 ovarian 32.5% | SK-OV-3 ovarian 22.5% | HS 578T breast 68.8% | NCI/ADR-RES ovarian 18.9%
active: EKVX NSCLC -73.4% | SN12C renal -43.7% | UO-31 renal -87.2% | TK-10 renal -82.3% | ACHN renal -92.2% | CAKI-1 renal 2.11% | CCRF-CEM leukemia 5.96% | RPMI-8226 leukemia -17.5% | OVCAR-8 ovarian -60.6% | OVCAR-5 ovarian -43.4% | IGROV1 ovarian -8.23% | OVCAR-3 ovarian -41.9%

Cc1ccc2c(N)c(C(=O)Nc3ccc(-c4ccccc4)cc3)sc2n1
inactive: SK-MEL-2 melanoma 58.9% | EKVX NSCLC 22.7% | SN12C renal 65.1% | UO-31 renal 56.1% | TK-10 renal 75.3% | ACHN renal 60.1% | CAKI-1 renal 59.4% | A498 renal 114% | CCRF-CEM leukemia 55.4% | SR leukemia 43.1% | RPMI-8226 leukemia 49.2% | OVCAR-8 ovarian 73.4% | OVCAR-5 ovarian 71% | OVCAR-4 ovarian 47.3% | SK-OV-3 ovarian 60.3% | IGROV1 ovarian 72.5% | OVCAR-3 ovarian 79.1% | NCI/ADR-RES ovarian 50.5%

CCN1CCN(Cc2ccc(C(=O)Nc3cccc(C#Cc4cccc5[nH]nc(N)c45)c3)cc2C(F)(F)F)CC1
active: SK-MEL-2 melanoma -80.7% | EKVX NSCLC -93.1% | SN12C renal -76.1% | UO-31 renal -94.2% | TK-10 renal -94.2% | ACHN renal -98.2% | CAKI-1 renal -91.7% | A498 renal -84.6% | CCRF-CEM leukemia 3.6% | RPMI-8226 leukemia -30.9% | OVCAR-8 ovarian -96.8% | OVCAR-5 ovarian -88.8% | OVCAR-4 ovarian -24.8% | SK-OV-3 ovarian -69.2% | IGROV1 ovarian -44.7% | OVCAR-3 ovarian -22.1% | HS 578T breast -15.8% | NCI/ADR-RES ovarian -27%

O=C(NNc1nc2cc(C(F)(F)F)ccc2n2cccc12)c1cnccn1
active: SK-MEL-2 melanoma -73.1% | EKVX NSCLC -83.2% | SN12C renal -59.9% | UO-31 renal -64.6% | TK-10 renal -91.8% | ACHN renal -97.5% | CAKI-1 renal -87.6% | A498 renal -92.7% | CCRF-CEM leukemia 6.27% | RPMI-8226 leukemia 1.97% | OVCAR-8 ovarian -77.2% | OVCAR-5 ovarian -59.2% | OVCAR-4 ovarian -43.9% | SK-OV-3 ovarian -88.2% | IGROV1 ovarian -16.3% | OVCAR-3 ovarian -47.7% | NCI/ADR-RES ovarian -12%
inactive: HS 578T breast 16.3%

O=C(Nc1ccc(C(F)(F)F)cc1)Nc1ccc2oc(=O)ccc2c1
active: SN12C renal 7.6% | UO-31 renal -10.3% | ACHN renal 6.95% | RPMI-8226 leukemia -20.4%
inactive: SK-MEL-2 melanoma 30% | EKVX NSCLC 12.2% | TK-10 renal 36.1% | CAKI-1 renal 22.9% | A498 renal 27.4% | CCRF-CEM leukemia 16.1% | OVCAR-8 ovarian 15.7% | OVCAR-5 ovarian 39.5% | OVCAR-4 ovarian 41.7% | SK-OV-3 ovarian 16% | IGROV1 ovarian 33% | OVCAR-3 ovarian 26.7% | HS 578T breast 49.7% | NCI/ADR-RES ovarian 12.4%

COc1ccc(-c2nc3cc(C)ccc3n2CC(=O)N=Nc2c(O)[nH]c3ccc(Cl)cc23)cc1
active: EKVX NSCLC -49.5% | SN12C renal -62.6% | ACHN renal 5.37% | SR leukemia -7.22% | OVCAR-8 ovarian -74.8% | OVCAR-5 ovarian 3.51% | OVCAR-4 ovarian -25.4% | OVCAR-3 ovarian -13.8% | HS 578T breast -2.87% | NCI/ADR-RES ovarian -30.8%
inactive: SK-MEL-2 melanoma 47.9% | UO-31 renal 41.7% | TK-10 renal 21.6% | CAKI-1 renal 33% | A498 renal 101% | CCRF-CEM leukemia 54.9% | RPMI-8226 leukemia 41.8% | SK-OV-3 ovarian 13.7% | IGROV1 ovarian 18.3%
